Laboratory results from the supplement of paper PMC8007513.
Structures can show the parent of a compound that is named as a salt. ± gives the standard error. Among all 1,300 compounds or so, about 75 (6%) showed an effect of 50% or more. Shown is part of a subset that was picked to be rich in strong results.

Tested on: Trichoderma virens ATCC 9645
Assay: growth yield (OD600) relative to untreated control; higher = less growth inhibition
Details: compound concentration: 100 uM
In short: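 Trichoderma virens ATCC 9645 spores, from potato dextrose agar plates grown for 7 days, were brought to 15,000 spores ml^−1 in potato dextrose broth and dispensed as 100 μl aliquots into 96-well plates. Each aliquot received library compounds at 100 μM final, with or without a biocide at 200 ng ml^−1, before growth at 30 °C and OD600 readings on a BioTek EL800 at 40 h and 72 h. Growth is expressed relative to the control containing neither agent and represents means of duplicate screens.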

Row | Structure (SMILES) | growth yield (40 h) [%] | growth yield (72 h) [%]
1 | CC(=O)N(CC(O)CO)c1c(I)c(C(=O)NCC(O)CO)c(I)c(C(=O)NCC(O)CO)c1I (stereo not given) [Iohexol] | 103 ± 1.3 | 106 ± 1.1
2 | CCCOc1ccccc1-c1nc2[nH]nnc2c(=O)[nH]1 [Zaprinast] | 99.1 | 106 ± 1.1
3 | Cc1c(F)c(N2CCNC(C)C2)cc2c1c(=O)c(C(=O)O)cn2C1CC1 (stereo not drawn) [Grepafloxacin] | 99.9 ± 1.4 | 97.53 ± 0.63
4 | CN(C)[C@@H]1C(O)=C(C(N)=O)C(=O)[C@@]2(O)C(O)=C3C(=O)c4c(O)ccc(Cl)c4[C@@H](O)[C@H]3C[C@@H]12 [Demeclocycline hydrochloride] | 82.6 ± 3.2 | 85.1 ± 5.6
5 | Cn1c(=O)c2c(ncn2CC(=O)O)n(C)c1=O [Acefylline] | 96.6 ± 1.9 | 95.12 ± 0.94
6 | N[C@H]1CONC1=O [(S)-(-)-Cycloserine] | 104 ± 3.3 | 96.8 ± 3
7 | C#CCN(C)Cc1ccccc1 [Pargyline hydrochloride] | 105 ± 2.1 | 107 ± 2.9
8 | COC(=O)C1=C(C)NC(C)=C(C(=O)OC)C1c1ccccc1[N+](=O)[O-] [Nifedipine] | 44.2 ± 1.3 | 53.1 ± 1.1
9 | C[C@@H](O)[C@H]1C(=O)N2C(C(=O)O)=C(SCCNC=N)C[C@H]12 [Imipenem] | 103 ± 2.2 | 104 ± 2.2
10 | CCC(C)(C)C(=O)O[C@H]1C[C@@H](C)C=C2C=C[C@H](C)[C@H](CC[C@@H]3C[C@@H](O)CC(=O)O3)[C@H]21 [Simvastatin] | 103 ± 1.3 | 96.2 ± 4.5
11 | CC[N+](C)(CC)CCOC(=O)C1c2ccccc2Oc2ccccc21 [Methantheline bromide] | 110 ± 1.8 | 108 ± 1.3
12 | O=C(O)Cc1cc(I)c(Oc2ccc(O)c(I)c2)c(I)c1 [Tiratricol, 3,3',5-triiodothyroacetic acid] | 28.9 ± 16 | 46.6 ± 17
13 | CN(c1nccc(=O)[nH]1)C1CCN(c2nc3ccccc3n2Cc2ccc(F)cc2)CC1 [Mizolastine] | 94.5 ± 2.4 | 96 ± 2.6
14 | CC(=O)c1ccc2c(c1)N(CCCN1CCC(CCO)CC1)c1ccccc1S2 [Piperacetazine] | 124 ± 8.6 | 119 ± 8.9
15 | CN(C)/N=N/c1[nH]cnc1C(N)=O [Dacarbazine] | 95.6 ± 1.9 | 98 ± 3.4
